# Assay outcomes: PubChem BioAssay, National Center for Advancing Translational Sciences (NCATS)
# SMN2 splice enh: qHTS Assay for Enhancers of SMN2 Splice Variant Expression | HEK293 SMN2-luciferase splicing reporter, luminescence, 30-36 h | Potency, µM (top dose mostly 46.1 µM), for inactives: at the highest dose activity change, positive = activation, usual class: activators | 210,000 compounds, 2.8% hits | AID 1458, 2008; note: % of control where 0% means no effect; nearly all actives have a fitted effect of over 55% in size
#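 HEK293 cells carry an SMN2 minigene-luciferase reporter in which exon 7 inclusion puts luciferase in frame. Cells were seeded at 2000 cells/well, attached for 10-12 hours, then exposed to compounds for 30-36 hours at 37C before ONE-Glo luminescence.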
# FLuc modulator: qHTS profiling assay for firefly luciferase inhibitor/activator using purifed enzyme and Km concentrations of substrates (counterscreen for miR-21 project); purified FLuc, Km substrates, luminescence inhibition; Potency, µM (doses to about 57.5 µM), for inactives: at the top dose activity change, negative = inhibition, most hits filed as inhibitors; 360,000 compounds, 6.9% hits;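 note: plate controls were vehicle for no effect and reference inhibitor for full effect; nearly all actives have a fitted effect of over 55% in size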
# Target sequence (P08659 whole entry, looked up): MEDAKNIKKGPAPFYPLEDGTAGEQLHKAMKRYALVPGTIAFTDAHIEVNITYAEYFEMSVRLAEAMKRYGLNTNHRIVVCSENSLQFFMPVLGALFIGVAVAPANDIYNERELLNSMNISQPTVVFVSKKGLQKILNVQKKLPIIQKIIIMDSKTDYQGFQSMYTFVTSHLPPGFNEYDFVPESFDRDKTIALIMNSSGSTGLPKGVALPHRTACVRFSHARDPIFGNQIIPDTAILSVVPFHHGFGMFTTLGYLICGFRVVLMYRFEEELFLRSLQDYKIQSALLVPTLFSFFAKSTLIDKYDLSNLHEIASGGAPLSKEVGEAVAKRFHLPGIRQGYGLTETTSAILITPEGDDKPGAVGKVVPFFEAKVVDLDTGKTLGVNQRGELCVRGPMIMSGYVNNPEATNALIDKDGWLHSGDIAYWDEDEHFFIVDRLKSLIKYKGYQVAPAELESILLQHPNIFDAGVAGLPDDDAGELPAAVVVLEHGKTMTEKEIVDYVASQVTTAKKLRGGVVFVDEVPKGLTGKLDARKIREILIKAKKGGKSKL
#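 Biochemical qHTS of compounds, final roughly 60 µM downward over six points, against 10 nM purified firefly luciferase using Km concentrations of substrates (10 uM D-luciferin, 10 uM ATP) in Tris acetate pH 7.5 buffer; luminescence output.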
# ELG1 genotoxic: qHTS screen for small molecules that induce genotoxicity in human embryonic kidney (HEK293T) cells expressing luciferase-tagged ELG1 | HEK293T ELG1-luciferase reporter, luminescence, 16 h | Potency, µM (series often up to 46 µM), without a hit: at the highest dose activity change, positive = activation, hits mostly activators | 330,000 compounds, 1.3% hits; note: % of control where 0% means no effect; nearly all actives have a fitted effect of over 60% in size
#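 Quantitative HTS format in 1536-well plates. HEK293T ELG1-luciferase reporter cells receive test compound and are incubated 16 hr at 37 °C, 5% CO2; ONE-Glo added, 30 min room temperature, then luminescence read.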
# ELG1 DNA repair: qHTS screen for small molecules that inhibit ELG1-dependent DNA repair in human embryonic kidney (HEK293T) cells expressing luciferase-tagged ELG1. HEK293T ELG1-luciferase reporter, luminescence, 16 h; DNA damage induced by 5-fluorouridine. Potency, µM (series often up to 46.1 µM), for inactives: at the highest dose activity change, negative = inhibition, hits mostly inhibitors. 330,000 compounds, 2.3% hits. AID 504467, 2011; note: % is set by controls: 0 for no effect and ±100 for the full control effect; nearly all actives have a fitted effect of over 55% in size
#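 Luminescence from the luciferase reporter, measured 30 min after ONE-Glo reagent at room temperature, was the read-out. Beforehand, 2,000 cells per well were exposed for 16 hr at 37 °C to 5-fluorouridine together with compound or vehicle.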
# Rab9 promoter act: qHTS Assay for Rab9 Promoter Activators; Huh7 Rab9 promoter-luciferase reporter, luminescence, 24 h; Potency, µM (series often up to 9.22 µM), without a hit: at the highest dose activation, negative = inhibition, usual class: activators; 320,000 compounds, 2.8% hits; AID 485297, 2010; note: % of control where 0% means no effect; nearly all actives have a fitted effect of over 60% in size
#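 Huh7 cells stably carrying a Rab9 promoter-luciferase reporter, 1500 cells per well in OP-MEM I with 10% FBS, treated with compound 24 hours at 37C. Luciferase activity read by luminescence after 10 minutes with Amplite reagent.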
# NPC1 promoter act: qHTS Assay for NPC1 Promoter Activators | Huh7 NPC1 promoter luciferase reporter, 24 h | Potency, µM (highest dose often 9.22 µM), inactives show at the top dose activation, actives largely listed as activators | 320,000 compounds, 2.4% hits; note: % of control where 0% means no effect; nearly all actives have a fitted effect of over 60% in size
#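 Huh7 reporter cells (NPC1 promoter driving luciferase) are dosed with compound for 24 h at 37 °C, 5% CO2; luciferase detection reagent is then added and luminescence measured after 10 min at ambient temperature.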
# * marks the source's active call; other numbers are inactive results; ? = inconclusive; . = no result given; [ ] = dose if it differs, or a comment. This is a sample that favours compounds with a hit; in the whole collection about 9.2% have one here. Calls come from the whole dose curve; as a rule, active = well fitted curve in the direction sought with a large enough effect; inconclusive = small, poorly fitted or top-dose-only effect, or another doubt; inactive = no such curve, though single readings can be large; an effect the other way counts as inactive or inconclusive. Potency is the fitted concentration of half-maximal effect.
SMILES,SMN2 splice enh,FLuc modulator,ELG1 genotoxic,ELG1 DNA repair,Rab9 promoter act,NPC1 promoter act
O=C(Nc1nc2ccccc2s1)c1ccc(F)cc1,.,1.1µM*,2.6µM*,?,0.32µM*,0.71µM*
Cc1cccc(C(=O)OCC(=O)NC(=O)NCc2ccccc2)c1,.,5%,1%,5%,-6%,-1%
CC(=O)Nc1ccc(-c2nnc(SCc3ccc(C)cc3)n2C)cc1,-21%,6%,3%,-13%,0%,-2%
O=C(Cc1ccc(Cl)cc1)c1ccc(O)cc1,.,15µM*,?,?,3.5µM*,3.5µM*
COc1ccccc1CNC(=O)CN1C(=O)NC2(CCCCCC2)C1=O,.,.,3%,2%,.,.
Cc1csc(NC(=O)CSc2nnc(-c3ccncc3)o2)n1,3.2µM*,-2%,5%,?,?,25%
Cc1csc(NC(=O)CSc2nnc(-c3ccoc3C)o2)n1,11µM*,-3%,9%,?,?,?
COC(=O)Cc1ccc(OCc2ccc(Cl)nc2)cc1,.,15µM*,?,?,?,2.5µM*
COCCCNC(=S)NNC(=O)c1cc(-c2ccncc2)nc2ccccc12,.,8.5µM*,8%,19%,0%,-1%
Cc1ccccc1N(Cc1cc(=O)[nH]c2ccccc12)C(=O)CCl,.,-1%,-8%,10µM*,3%,-13%
COc1ccccc1C(=O)NCCCNc1ccc([N+](=O)[O-])cc1,-5%,-3%,-4%,-18%,-7%,1%
Cc1cccc(Nc2nnc(SCC(=O)NCC3CCCO3)s2)c1 (centres undefined),.,.,4%,?,.,.
CSc1ccc(C2c3[nH]c4ccccc4c3CCN2C(=O)c2cc(C)n(C)n2)cc1 (centres undefined),?,17µM*,?,?,?,9%
COC(=O)Cc1ccc(NC(=S)N2CCC(Cc3ccccc3)CC2)cc1,.,4.8µM*,-3%,1%,8%,1%
Cn1c(-c2ccccc2F)cc2onc(-c3ccccc3)c2c1=O,.,0.54µM*,0.46µM*,?,0.4µM*,0.32µM*
O=C(Nc1ccc2c(c1)C(=O)N(c1ccccc1)C2=O)C1CCCO1 (centres undefined),-9%,?,1%,15%,6%,-1%
CCOC(=O)c1[nH]c(C)c(C(=O)OC)c1C,.,?,15%,?,-1%,10%
COCCNS(=O)(=O)c1cc(C(=O)O)ccc1OC,.,0%,0%,8%,0%,1%
COc1ccc(S(=O)(=O)N2CCC(C(=O)N(C)Cc3ccc(C)o3)CC2)cc1OC,.,-1%,3%,16µM*,4%,-5%
O=C(Nc1cccc(C(F)(F)F)c1)c1cccc(NS(=O)(=O)c2ccc(O)c(C(=O)O)c2)c1,.,?,3%,26%,3%,-2%
Cc1ccc(CCNC(=O)c2ccc(CSc3nc4ccncc4n3Cc3ccc(F)cc3)cc2)cc1,-2%,0%,.,.,.,.
CCOC(=O)C1CCN(C(=O)C2CCN(S(=O)(=O)c3c(C)noc3/C=C/c3ccc(C)cc3)CC2)CC1,.,7%,.,.,.,.
COc1ccc(N(CC(=O)Nc2ccc3c(c2)OCO3)S(=O)(=O)c2ccccc2)cc1OC,.,-5%,-1%,?,-1%,2%
O=S(=O)(NCc1c(Cl)cccc1Oc1ccccc1)c1ccc(F)cc1,.,0%,-7%,?,-18%,-1%
COc1ccc(N(C)C(=O)CN(C)S(=O)(=O)c2ccc3c(c2)c(=O)n(C)c(=O)n3C)c(OC)c1,.,1%,-4%,9%,-4%,-3%
SMILES,SMN2 splice enh,FLuc modulator,ELG1 genotoxic,ELG1 DNA repair,Rab9 promoter act,NPC1 promoter act
Cc1cc(C(=O)N/N=C/c2ccc([N+](=O)[O-])s2)n[nH]1,.,-2%,-9%,16µM*,-14%,4%
COc1ccc(S(=O)(=O)NCC(c2ccco2)S(=O)(=O)c2cccs2)cc1C (centres undefined),.,4%,.,.,.,.
NC(=O)c1ccc(NC(=O)c2ccc(CN3CCOCC3)cc2)cc1,22%,-18%,18%,?,-1%,15%
CCOC(=O)c1sc(NC(=O)COC(=O)c2ccco2)nc1C,-14%,?,1%,0%,-9%,1%
Cn1c(C[C@@H](O)c2nc3ccccc3n2C)nc2ccccc21,-3%[9.22 µM],.,.,.,.,.
O=C(COC(=O)c1c2c(nc3ccccc13)CCCC2)Nc1ccc2c(c1)OCO2,-52%,?,-11%,?,-3%,1%
Cn1ccsc1=NC(=O)c1ccc(OC(F)(F)F)cc1,.,9.5µM*,?,?,4.5µM*,?
Cc1nc(-c2cccc(NC(=O)c3cccs3)c2)cs1,12%,24µM*,0%,?,-4%,8%
COc1ccc(NC(=O)CN2C(=O)NC(CC(C)C)C2=O)cc1S(=O)(=O)N1CCOCC1 (centres undefined),.,.,2%,6%,9%,-5%
COC(=O)Nc1nc2ccc(SC(C)C)cc2[nH]1,?,?,5.8µM*,?,16%,20%
Cc1cc(-c2nnc(-c3cccc(Cl)c3)o2)no1,.,5.4µM*,?,?,2.5µM*,3.5µM*
NC(=O)c1c(NC(=O)CSc2nnc(Cc3ccccc3)n2Cc2ccco2)sc2c1CCC2,-47%,4%,-22%,23µM*,-10%,-3%
COCC(=O)NCc1nc2cccnc2n1Cc1ccc(F)cc1,.,1%,.,.,.,.
COc1ccc(SC[C@H](CC(C)C)N2CCN(C)CCC2=O)cc1,.,?,?,?,21%,?
CC(=O)Nc1cccc(NC(=O)C(=O)NCC(c2ccco2)N2CCc3ccccc32)c1 (centres undefined),.,0%,-1%,-13%,-3%,-1%
COCCn1c(C)cc(C(=O)COC(=O)C23CC4CC(CC(O)(C4)C2)C3)c1C,?,1.5µM*,?,?,0.35µM*,0.35µM*
CCOC(=O)Cn1c(=NC(=O)c2nc3ccccc3s2)sc2cc(S(N)(=O)=O)ccc21,-12%,1%,10%,?,1%,-3%
Cc1ccc(C(=O)NCCc2csc(-c3cccnc3)n2)cc1,?,5.4µM*,?,?,?,20%
COC(=O)c1ccc(NC(=O)Nc2ccc(F)c(Cl)c2)cc1,-16%,27µM*,8%,?,29%,14%
COc1cc(/C=N/O)ccc1OCc1ccccc1Cl,11µM*,6.7µM*,16µM*,?,1.6µM*,3.2µM*
CC1(C)Cc2c(c(-c3ccco3)nc3sc4c(NCCCO)ncnc4c23)CO1,.,-12%,0%,13µM*,-11%,-2%
